Results filed as inconclusive are left out. Active and inactive are the calls of the source. Calls follow the shape of the dose curve; as a rule, active = well fitted curve in the direction sought with a large enough effect; inconclusive = small, poorly fitted or top-dose-only effect, or another doubt; inactive = no such curve, though single readings can be large or run the other way.
These compounds were tested against Protein phosphatase 1D (Homo sapiens) (UniProt O15297) (assay: Rhodamine-PBP qHTS Assay for Modulators of WT P53-Induced Phosphatase 1 (WIP1) (AID 1347425; also: % of control where 0% means no effect)). Settings: recombinant WIP1, Rhodamine-PBP phosphate fluorescence, real-time; series mostly up to 57.5 µM.
Sequence of Protein phosphatase 1D (Homo sapiens) (O15297 whole entry, looked up): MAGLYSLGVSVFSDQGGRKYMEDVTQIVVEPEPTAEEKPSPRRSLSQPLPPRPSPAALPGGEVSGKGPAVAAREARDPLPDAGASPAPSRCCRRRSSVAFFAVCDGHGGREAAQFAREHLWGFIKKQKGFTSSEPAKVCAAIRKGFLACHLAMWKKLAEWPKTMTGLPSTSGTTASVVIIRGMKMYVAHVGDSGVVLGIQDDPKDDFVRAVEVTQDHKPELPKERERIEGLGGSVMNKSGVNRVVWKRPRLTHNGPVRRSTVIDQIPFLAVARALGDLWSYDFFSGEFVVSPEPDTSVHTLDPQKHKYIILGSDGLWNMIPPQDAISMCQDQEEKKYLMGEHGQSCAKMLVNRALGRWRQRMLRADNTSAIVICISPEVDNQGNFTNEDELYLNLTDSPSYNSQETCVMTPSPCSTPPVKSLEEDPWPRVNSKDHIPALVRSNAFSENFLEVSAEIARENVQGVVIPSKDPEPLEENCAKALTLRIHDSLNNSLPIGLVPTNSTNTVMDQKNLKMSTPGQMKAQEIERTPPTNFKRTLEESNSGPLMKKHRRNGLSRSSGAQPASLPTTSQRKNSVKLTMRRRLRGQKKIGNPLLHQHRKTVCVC
Description: Assay Provider (PI): Nathan Coussens Ph.D.
National Center for Advancing Translational Sciences (NCATS), Rockville, MD
National Institute of Health (NIH), Bethesda, Maryland
WT P53-Induced Phosphatase 1 (WIP1) is a member of the magnesium-dependent serine/threonine protein phosphatase (PPM) family and is induced by P53 in response to DNA damage. In several human cancers, the WIP1 protein is overexpressed, which is generally associated with a worse prognosis. Although WIP1 is an attractive therapeutic target, no potent, selective, and bioactive small-molecule modulator with favorable pharmacokinetics has been reported. Phosphatase enzymes are among the most challenging targets for small molecules because of the difficulty of achieving both modulator selectivity and bioavailability. Another major obstacle has been the availability of robust and physiologically relevant phosphatase assays that are suitable for high-throughput screening.
Here, we describe two orthogonal biochemical WIP1 activity assays that utilize phosphopeptides from native WIP1 substrates. We optimized a RapidFire MS assay to quantify the enzymatically dephosphorylated peptide reaction product in a 384-well format. Additionally, a redshifted Rhodamine-PBP fluorescence assay was optimized in a 1,536-well format to enable real-time WIP1 activity measurements through the detection of the orthogonal reaction product, Pi. We validated these two optimized assays by quantitative high-throughput screening against the National Center for Advancing Translational Sciences (NCATS) Pharmaceutical Collection and used secondary assays to confirm and evaluate inhibitors identified in the primary screen.
SEQUENCE No. (e.g., 1, 2, 3, etc.); […] (e.g., Cells, Incubation, Reagent, etc.); VALUE; DESCRIPTION
1; Reagent; 3 uL; WIP1 (6.7 nM), Rh-PBP (13.3 uM), columns 1-48
3; Library Compounds; 23 nL; NCATS Pharmaceutical Collection, column 5-48
4; Control Compounds; DMSO in column 2, GSK2830371 (57.5 uM, final) in 3-fold serial dilutions in column 3, GSK2830371 (1.15 uM, final) in column 4
5; Time; 1 hr; incubation
6; Detection; fluorescence (f0); ViewLux, excitation filter = 525 nm, emission filter = 598 nm
7; Reagent; 1 uL; VEPP-pS-QETFS (40 uM), columns 2-48
8; Detection; fluorescence (f1); ViewLux, excitation filter = 525 nm, emission filter = 598 nm
NOTES (numbers refer to sequence above)
1 & 2; Black medium binding Greiner 1536-well plates (# 789176-F); assay buffer: 50 mM Tris-HCl pH 7.5, 30 mM MgCl2, 1mM TCEP, 0.1 mM EGTA, 75 ug/mL BSA; dispensed with a BioRaptr liquid handler (Beckman Coulter).
3 & 4; Kalypsys pintool (equipped with 1536 pinhead, Wako USA) transfer. Tip wash sequence: DMSO, methanol, 3 sec vacuum dry.
5; Room temperature incubation.
7; VEPPL-pS-QETFS in assay buffer dispensed with a BioRaptr; final reaction conditions: 5 nM WIP1, 10 uM VEPPL-pS-QETFS, 10 uM Rh-PBP, 50 mM Tris-HCl pH 7.5, 30 mM MgCl2, 1 mM TCEP, 0.1 mM EGTA, 75 ug/mL BSA.
8; Measurement taken at 1 min intervals for 11 min. Delta readout = f1 - f0.
In the case of `NC(CS)C(=O)O` (stereo not given), the outcome is reported as “inactive”.
For `O=C1c2ccccc2C(=O)C1c1ccccc1`, the outcome was “inactive”.
`CCOC(=O)[C@H](CCc1ccccc1)N[C@@H](C)C(=O)N1Cc2ccccc2C[C@H]1C(=O)O` was tested, and the outcome was “inactive”.
In the case of `Cc1c(F)c(N2CCNC(C)C2)cc2c1c(=O)c(C(=O)O)cn2C1CC1` (stereo not given), the outcome is reported as “inactive”.
`CN=C(NC#N)NCCSCc1csc(N=C(N)N)n1` was tested, and the outcome was “inactive”.
With `CCCCCCC[N+](CC)(CC)CCCCc1ccc(Cl)cc1` the outcome was “inactive”.
In the case of `O=C1OCCN1/N=C/c1ccc([N+](=O)[O-])o1`, the outcome is reported as “inactive”.
With `Cc1c(C(C)C)c(=O)n(-c2ccccc2)n1C` the outcome was “inactive”.
`CN1CCCC(CC2c3ccccc3Sc3ccccc32)C1` (stereo not given) was tested, and the outcome was “inactive”.
With `C[C@]12CC[C@@H]3c4ccc(O)cc4CC[C@H]3[C@@H]1C[C@@H](O)[C@@H]2O` the outcome was “inactive”.
In the case of `CCCN1CCCC[C@H]1C(=O)Nc1c(C)cccc1C`, the outcome is reported as “inactive”.
`CCCCCCCCCCCCCCCCOP(=O)([O-])OCC[N+](C)(C)C` was tested, and the outcome was “inactive”.
With `NC(CO)(CO)CO` the outcome was “inactive”.
For `CC(O)(P(=O)(O)O)P(=O)(O)O`, the outcome was “inactive”.
For `Cc1cc(O)c(C(C)C)cc1Cl`, the outcome was “inactive”.
In the case of `CCC(=O)c1c(O)cc(O)cc1O`, the outcome is reported as “inactive”.
In the case of `CCCCCCCCCCCCCCCC[N+](C)(C)CCN(Cc1ccc(OC)cc1)c1ncccn1`, the outcome is reported as “inactive”.
For `C[C@]12C=CC(=O)C=C1CC[C@@H]1[C@@H]2[C@@H](O)C[C@@]2(C)[C@H]1CC[C@]2(O)C(=O)CO`, the outcome was “inactive”.
In the case of `COc1cccc2c1C(=O)c1c(O)c3c(c(O)c1C2=O)C[C@@](O)(C(C)=O)C[C@@H]3O[C@H]1C[C@H](N)[C@H](O)[C@H](C)O1`, the outcome is reported as “inactive”.
For `CCN1CCCC1=O`, the outcome was “inactive”.
`Nc1ccn([C@@H]2O[C@H](CO)[C@@H](O)C2(F)F)c(=O)n1` was tested, and the outcome was “inactive”.
For `CN1[C@@H]2CC[C@H]1CC(OC(=O)c1c[nH]c3ccccc13)C2` (stereo not given in full), the outcome was “inactive”.
`Cc1ccccc1C(=O)Nc1ccc(C(=O)N2CCCC(N(C)C)c3ccccc32)cc1` (stereo not given) was tested, and the outcome was “inactive”.
With `Cc1onc(-c2c(Cl)cccc2Cl)c1C(=O)N[C@@H]1C(=O)N2[C@@H]1SC(C)(C)[C@@H]2C(=O)O` the outcome was “inactive”.
With `O=c1[nH]c(=O)n([C@H]2CCCO2)cc1F` the outcome was “inactive”.
For `CC(=O)OCC(=O)[C@@]1(O)[C@H](C)C[C@H]2[C@@H]3CCC4=CC(=O)C=C[C@]4(C)[C@@]3(F)[C@@H](O)C[C@@]21C`, the outcome was “inactive”.
For `CCCC(=O)Nc1ccc(OCC(O)CNC(C)C)c(C(C)=O)c1` (stereo not given), the outcome was “inactive”.
In the case of `O=C(OCC(O)CO)c1ccccc1Nc1ccnc2cc(Cl)ccc12` (stereo not given), the outcome is reported as “inactive”.
`NC[C@H]1O[C@H](O[C@H]2[C@H](O[C@@H]3O[C@H](CO)[C@@H](O)[C@H]3O)C(O)[C@H](N)C[C@@H]2N)[C@H](N)[C@@H](O)[C@@H]1O` (stereo not given in full) was tested, and the activity change, negative = inhibition was 17.3% [at 11.5 µM] (inactive).
For `N[C@H](Cc1c[nH]c2ccccc12)C(=O)O`, the outcome was “inactive”.
With `C[C@H]1C[C@H]2[C@@H]3CCC4=CC(=O)C=C[C@]4(C)[C@@]3(Cl)[C@@H](O)C[C@]2(C)[C@@]1(O)C(=O)CO` the outcome was “inactive”.
In the case of `O=C(OCCOCCO)c1ccccc1Nc1cccc(C(F)(F)F)c1`, the outcome is reported as “inactive”.
In the case of `N[C@@H](CCC(=O)N[C@@H](CS)C(=O)NCC(=O)O)C(=O)O`, the outcome is reported as “inactive”.
In the case of `CC1(C)O[C@@H]2[C@@H](CO[C@@]3(COS(N)(=O)=O)OC(C)(C)O[C@@H]23)O1`, the outcome is reported as “inactive”.
In the case of `CCCCCCCCCCOCC(O)CN` (stereo not given), the outcome is reported as “inactive”.
In the case of `Nc1nc2ncc(CNc3ccc(C(=O)N[C@@H](CCC(=O)O)C(=O)O)cc3)nc2c(=O)[nH]1`, the outcome is reported as “inactive”.
For `NC(=O)CC[C@@H]1NC(=O)[C@H](Cc2ccccc2)NC(=O)[C@H](Cc2ccc(O)cc2)NC(=O)CCSSC[C@@H](C(=O)N2CCC[C@H]2C(=O)N[C@@H](CCCN=C(N)N)C(=O)NCC(N)=O)NC(=O)[C@H](CC(N)=O)NC1=O`, the outcome was “inactive”.
With `OC[C@H]1O[C@@H](n2cnc3c(=S)nc[nH]c32)[C@H](O)[C@@H]1O` the outcome was “inactive”.
For `Clc1ccc2c(c1)CCc1cccnc1C2=C1CCNCC1`, the outcome was “inactive”.
In the case of `O=c1c(-c2ccccc2)c1-c1ccccc1`, the outcome is reported as “inactive”.

Reference: PubChem BioAssay (NCATS)
